Measurements: PubChem BioAssay (Tox21)
Several values for one entry are separate records, joined by “and”; a condition that tells them apart may be missing. Identical values can stand only once. Records with an inconclusive call do not appear. A call without a number means that no potency is given here. Some structures have more than one record in an assay (separate samples or runs), and their calls can disagree. Activity calls are given as the source filed them. Unless noted, the call rests on the fitted dose curve; in most records, active means well fitted curve in the direction sought with a large enough effect in the repeat runs; inconclusive means weak or mixed curves; inactive means no such curve, though single readings can be large; an effect the other way counts as inactive or inconclusive.

Columns and labels:
[1] = tested on: thyroid hormone receptor (rat, GH3 cells); assay: qHTS assay to identify small molecule agonists of the thyroid receptor (TR) signaling pathway (AID 743066; calls by dose curve)
[2] = qHTS assay to identify small molecule antagonists of the estrogen receptor alpha (ER-alpha) signaling pathway - cell viability counter screen (AID 743074; calls by dose curve;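 further: HEK293 cells carrying ER-alpha-UAS-bla reporter stimulated with 17beta-estradiol; nearly all actives have a fitted effect of over 45% in size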; further: potency means the concentration at half of the fitted maximal effect)
[3] = qHTS assay to identify small molecule antagonists of the estrogen receptor alpha (ER-alpha) signaling pathway using the BG1 cell line - cell viability counter screen (AID 743081);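 further: compound given together with 17beta-estradiol as the ER stimulus; nearly all actives have a fitted effect of over 45% in size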; further: potency means the concentration at half of the fitted maximal effect
[4] = qHTS assay to identify aromatase inhibitors - cell viability counter screen (AID 743084);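 further: cells stimulated with testosterone during compound exposure; nearly all actives have a fitted effect of over 55% in size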; further: potency means the concentration at half of the fitted maximal effect
[5] = target: Estrogen receptor (Homo sapiens) (UniProt P03372); assay: qHTS assay to identify small molecule antagonists of the estrogen receptor alpha (ER-alpha) signaling pathway (AID 743069; active means well fitted curve in the direction sought with a large enough effect in the signal ratio in the repeat runs, not every such curve was filed as active; the % refers to the signal ratio)
Estrogen receptor (Homo sapiens), sequence (P03372 whole entry, looked up): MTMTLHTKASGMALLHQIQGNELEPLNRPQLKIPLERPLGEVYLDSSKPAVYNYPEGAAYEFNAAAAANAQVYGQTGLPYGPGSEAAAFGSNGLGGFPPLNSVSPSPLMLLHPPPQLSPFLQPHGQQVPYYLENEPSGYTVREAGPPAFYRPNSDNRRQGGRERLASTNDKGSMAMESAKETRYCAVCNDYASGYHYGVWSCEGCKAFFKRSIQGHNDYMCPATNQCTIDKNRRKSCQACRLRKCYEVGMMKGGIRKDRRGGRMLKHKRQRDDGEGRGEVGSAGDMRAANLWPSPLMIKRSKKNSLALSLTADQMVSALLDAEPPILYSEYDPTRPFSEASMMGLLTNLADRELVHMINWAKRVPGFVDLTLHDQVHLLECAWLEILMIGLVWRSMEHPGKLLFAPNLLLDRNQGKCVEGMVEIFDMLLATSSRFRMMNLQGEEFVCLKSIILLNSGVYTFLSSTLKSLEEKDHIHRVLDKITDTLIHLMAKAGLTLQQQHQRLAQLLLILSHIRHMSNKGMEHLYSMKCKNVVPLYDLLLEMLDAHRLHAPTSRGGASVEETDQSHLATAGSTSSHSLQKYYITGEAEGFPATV
How it was run: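 A 17beta-estradiol challenge was applied right after compound transfer to ER-alpha-UAS-bla HEK293 cells previously kept in charcoal-stripped serum. Plates stood 18 hr at 37C and 5% CO2; fluorescence was read following 2 hr FRET substrate loading at room temperature.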

[6] = target: Estrogen receptor (Homo sapiens) (UniProt P03372); assay: qHTS assay to identify small molecule agonists of the estrogen receptor alpha (ER-alpha) signaling pathway (AID 743075; calls by dose curve;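 further: HEK293 GripTite cells with ER-alpha and UAS-driven beta-lactamase reporter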)
[7] = target: Estrogen receptor (Homo sapiens) (UniProt P03372); assay: qHTS assay to identify small molecule agonists of the estrogen receptor alpha (ER-alpha) signaling pathway using the BG1 cell line (AID 743079); further: nearly all actives have a fitted effect of over 20% in size; further: potency means the concentration at half of the fitted maximal effect
[8] = qHTS assay to identify small molecule antagonists of the estrogen receptor alpha (ER-alpha) signaling pathway using the BG1 cell line (AID 743080; calls by dose curve;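 further: BG1 cells stimulated with 17beta-estradiol alongside compound; nearly all actives have a fitted effect of over 25% in size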); conditions: BG1Luc4E2 ERE-luciferase antagonist mode, luminescence; activity change, negative = inhibition: at 70.3 µM (top of the series) unless noted
How it was run: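 Quantitative HTS on the Tox21 10K library: BG1 cells with endogenous ER-alpha and ERE-luciferase reporter, 17beta-estradiol stimulation, 21.5 h compound exposure, luminescence endpoint with parallel fluorescence cytotoxicity counter-read.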

Aromatase (Homo sapiens) = Aromatase (Homo sapiens) (UniProt P11511); assay: qHTS assay to identify aromatase inhibitors (AID 743083); further: nearly all actives have a fitted effect of over 55% in size; further: potency means the concentration at half of the fitted maximal effect
Aromatase (Homo sapiens), sequence (P11511 whole entry, looked up): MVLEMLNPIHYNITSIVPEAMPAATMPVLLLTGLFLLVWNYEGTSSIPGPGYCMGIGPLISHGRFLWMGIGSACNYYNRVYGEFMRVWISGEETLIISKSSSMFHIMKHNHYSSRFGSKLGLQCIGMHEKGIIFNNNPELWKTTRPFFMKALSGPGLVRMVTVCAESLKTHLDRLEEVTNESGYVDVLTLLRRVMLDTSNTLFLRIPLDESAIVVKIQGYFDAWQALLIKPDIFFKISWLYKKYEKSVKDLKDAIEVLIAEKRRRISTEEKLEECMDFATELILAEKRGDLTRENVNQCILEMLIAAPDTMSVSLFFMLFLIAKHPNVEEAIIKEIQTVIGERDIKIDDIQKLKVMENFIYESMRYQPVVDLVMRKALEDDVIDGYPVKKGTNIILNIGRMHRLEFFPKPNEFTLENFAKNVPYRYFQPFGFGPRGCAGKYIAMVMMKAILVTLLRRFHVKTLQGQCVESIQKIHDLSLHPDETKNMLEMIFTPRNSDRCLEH

[9] = qHTS assay to identify small molecule antagonists of the thyroid receptor (TR) signaling pathway (AID 743065); further: nearly all actives have a fitted effect of over 55% in size
How it was run: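 GH3.TRE-Luc rat pituitary cells carrying two TR response elements driving luciferase were plated for 4 h, given compound plus 1 nM T3 (final), and incubated 23.5 h at 37 C. ONE-Glo luminescence measured reporter inhibition; CellTiter-Fluor fluorescence tracked cytotoxicity.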

SMILES | Potency [1] | Potency [2] | Potency [3] | Potency [4] | Potency [5] | Potency [6] | Potency [7] | Potency [8] | Potency (Aromatase (Homo sapiens)) | Potency [9]
CCCCCCCCCCCCOS(=O)(=O)O | inactive | inactive | inactive | inactive |  |  |  |  |  | 
COCC(=O)N(c1c(C)cccc1C)C(C)C(=O)OC (stereo not given) |  | inactive | inactive | inactive | inactive | inactive | inactive | inactive | inactive | 
CN(C)[C@@H]1C(=O)C(C(N)=O)=C(O)[C@@]2(O)C(=O)C3=C(O)c4c(O)cccc4[C@@](C)(O)[C@H]3[C@H](O)[C@@H]12 | inactive | inactive | inactive | inactive |  |  |  |  | inactive | 
Nc1ccccc1 | inactive | inactive and 24.5 µM (active) | inactive | inactive |  |  |  |  | inactive | 
CCC[N+]1(C)CCCC1 |  | inactive | inactive |  |  |  |  |  |  | 
Cc1cc(Cl)ccc1N | inactive | inactive | inactive | inactive |  |  |  |  | inactive | inactive
C[N+](C)(C)Cc1ccccc1 | inactive | inactive | inactive | inactive | inactive | inactive | inactive | inactive | inactive | 
O=C(O)C(Cl)(Cl)Cl | inactive | inactive | inactive | inactive |  |  |  |  | inactive | inactive
O=P1(N(CCCl)CCCl)NCCCO1 (stereo not given) | inactive | inactive | inactive | inactive | inactive | inactive | inactive and 27.3 µM (active) | inactive | inactive | 
O=[N+]([O-])O |  | inactive | inactive | inactive |  |  |  |  | inactive | 
CCCCCCCCCCCCCCCCn1cc[n+](C)c1 | inactive |  | inactive and 49 µM (active) and 27.4 µM (active) |  |  |  |  |  |  | 
CC[n+]1ccccc1 | inactive | inactive | inactive and 30.4 µM (active) | inactive and 54 µM (active) |  |  |  | inactive | inactive and 54 µM (active) | 
CCn1cc[n+](C)c1C |  | inactive | inactive | inactive |  |  |  |  | inactive | 
Oc1ccccc1-c1ccccc1 | inactive | inactive | inactive | inactive | inactive | inactive | inactive | inactive | inactive | 
CCCCCC[n+]1ccccc1 | inactive | inactive | inactive | inactive |  |  |  |  | inactive | inactive
CCCC[n+]1ccc(C)cc1 | inactive | inactive and 48.7 µM (active) | inactive | inactive |  |  |  |  | inactive and 19.4 µM (active) | 
